Bioassay records as filed in PubChem.
ATXN viability: reduces viability in counter-screen for ATXN expression inhibitors; AID 651635; hit rate 0.49% among 400,000; Potency, µM (series often up to 56.7 µM), actives largely listed as cytotoxic; S2 cells (HEK-293 line with an ATXN2-luciferase reporter) viability, CellTiter-Fluor protease fluorescence, 24 h; also: nearly all actives have a fitted effect of over 40% in size
TGFb inhibitor: inhibitors of TGF-b signaling. HepG2 CAGA-GFP TGF-b/SMAD3 reporter, GFP fluorescence, 18 h; TGF-beta stimulated, 500 pg/mL final. Potency, µM (top dose mostly 46.1 µM), for inactives: top-dose activity, negative = inhibition, actives largely listed as inhibitors. hit rate 1.2% among 410,000; also: % is scaled to controls: 0 for no effect and ±100 for the full control effect; nearly all actives have a fitted effect of over 65% in size
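TGF-beta reporter screen: HEPG2 CAGA-GFP, 1% FBS, 500 pg/mL TGF-beta final, 18 h; per-cell GFP summed per well; curves fitted and categorized by class.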
HttQ103 aggreg: reduces HttQ103-GFP aggregates in PC12 cells | PC12 HttQ103-GFP aggregates, Acumen cytometry, 40 h | Potency, µM (series often up to 46.1 µM), without a hit: at the highest dose activity change, negative = inhibition, usual class: inhibitors | hit rate 1.1% among 220,000 | AID 1688; also: % is scaled to controls: 0 for no effect and ±100 for the full control effect; nearly all actives have a fitted effect of over 60% in size
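Compounds (qHTS titration) were added to PC12 cells expressing an ecdysone-driven HTT exon 1 Q103–GFP fusion after induction with 100 nM tebufenozide. Aggregate formation was measured as GFP objects in cell lysates.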
HTT ATP protect: Huntington cell model cytoprotection by ATP luminescence; PC12 HTT-Q103 induced, cytoprotection, ATP luminescence, 40 h; Potency, µM (series often up to 56.4 µM), inactives show cytoprotection (ATP increase), usual class: activators; hit rate 0.14% among 230,000; AID 1471; also: % of control where 0% means no effect; nearly all actives have a fitted effect of over 45% in size
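PC12 cells stably carrying ecdysone-inducible Htt exon 1 (Q103)–GFP were induced with 100 nM tebufenozide (final) alongside library compounds in a dose series. Cytoprotection was scored as retained ATP by ATPlite luminescence.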
HepG2 viability: counter-screen for TGF-b inhibitors: cytotoxicity in HepG2 cells; hit rate 0.76% among 410,000; AID 588856; Potency, µM (titrated, usually from 46.1 µM), inactives show top-dose activity change, negative = cytotoxicity, actives largely listed as cytotoxic; HepG2 CAGA-GFP viability, ATP luminescence, 18 h
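CellTiter-Glo luminescence gave cytotoxicity after 18 hours at 37 degrees C. The cells were HepG2 CAGA-GFP in 1% FBS DMEM, stimulated with 500 pg/mL TGF-beta after compound addition. %Activity was normalised to no-cell wells (complete cell-killing) and DMSO (no toxicity), and curves were fitted and classified.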
ATXN2 expr inh: ATXN2 expression inhibition; HEK-293 ATXN2-luciferase reporter, luminescence, 24 h; Potency, µM (titrated, usually from 57 µM), for inactives: top-dose activity change, negative = inhibition, actives largely listed as inhibitors; hit rate 0.72% among 360,000; also: % is scaled to controls: 0 for no effect and ±100 for the full control effect; nearly all actives have a fitted effect of over 55% in size
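qHTS (up to 57 uM final) was run with 24 h compound exposure of reporter cells at 37 °C. Each well was multiplexed: SteadyGlo luminescence measured ATXN2-luciferase expression after a fluorogenic Gly-Phe-AFC viability readout (25 uM final).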
An asterisk follows results filed as active; i = inactive; ? = inconclusive; / = not tested or not shown; ! = not active in a repeat; [ ] = another dose, or the depositor's remark. The list is not random: actives were taken first. Their share in the collection is about 2.8%. Calls follow the shape of the dose curve; as a rule, active = well fitted curve in the direction sought with a large enough effect; inconclusive = small, poorly fitted or top-dose-only effect, or another doubt; inactive = no such curve, though single readings can be large; an effect the other way counts as inactive or inconclusive. Potency is read from the fitted curve at half-maximal effect.

SMILES	ATXN viability	TGFb inhibitor	HttQ103 aggreg	HTT ATP protect	HepG2 viability	ATXN2 expr inh
CCOC(=O)C1=C(O)c2ccccc2C(=O)/C1=C\c1ccc(C)cc1	/	?	15%	-6%[10 µM]	11µM*	?
CCc1ccccc1NC(=O)C(CC)Sc1nc2cc3c(cc2c(=O)n1Cc1ccco1)OCO3 (stereo not drawn)	18µM*	6%	16%	-25%[0.074 µM]	-6%	16µM*
CCOc1ccccc1CNS(=O)(=O)c1ccc2[nH]c(=O)sc2c1	i	-25%	13µM*	-10%	-14%	0%
CN=c1sc(C(=O)Nc2ccccc2)c(C)n1C	i	-6%	-1%	-15%	-1%	-7%
COc1cccc(/C=N/NC(=O)C(=O)N2CCCC2)c1OC	i	-2%	10%	4%	-13%	1%
CCCCc1c(-c2ccccc2OC)ncn1CCc1ccccc1OC	32µM*	/	/	/	/	?
Cc1ccc(S(=O)(=O)N2CCN(c3nc(-c4ccc(F)cc4)nc4cc(Cl)ccc34)CC2)cc1	/	-30%	/	/	-16%	/
CNc1ccc(/C=C2\COc3ccccc3C2=O)cc1[N+](=O)[O-]	i	16%	8%	2%	6%	43%
Cc1ccc(CNC(=O)c2c(Nc3ccccc3C)sc(C(=O)c3ccc(F)cc3)c2N)cc1	?	18µM*	/	/	16µM*	?
CCCCCCCCCC(=O)N[C@@H](CN1CCOCC1)[C@@H](O)c1ccccc1	/	/	/	-15%[1.9 µM]	/	/
Cc1nc2ccc(C(=O)N3CCc4c(cnc(C)c4CNC(=O)/C=C/c4cccs4)C3)cc2nc1C	i	/	/	/	/	/
COc1ccc(C)cc1NC(C)C(=O)c1c[nH]c2ccccc12 (stereo not drawn)	/	0%	/	/	-10%	/
C[C@H]1CN([C@@H](C)CO)S(=O)(=O)c2ccc(Br)cc2O[C@H]1CN(C)Cc1ccccc1F	?	16µM*	/	/	-60%	?
CCCN(CCC)S(=O)(=O)c1ccc(C(=O)Nc2nnc(-c3cccc(OC)c3)o2)cc1	?	-20%	10µM*	/	-9%	?
O=C(N/N=C/c1c[nH]c2ccccc12)c1cccc([N+](=O)[O-])c1	i	27%	-2%	9%[10 µM]	28%	7%
CN1C(=O)CC(CC(=O)N2CCCCC2CCO)(c2cccc(F)c2)C1=O (stereo not drawn)	i	/	/	/	/	/
CS(=O)(=O)c1nc(-c2ccccc2)cc(C(F)(F)F)n1	/	?	4.5µM*	?	13µM*	?
CCOc1cc(C2C(C#N)=C(N)OC(C)=C2C(C)=O)c(Br)c(Br)c1OC(C)C (stereo not drawn)	i	16µM*	?	-71%[10 µM]	-58%	1%
CC(C)(C)C(=O)C(Cl)C(=O)Nc1ccccc1 (stereo not drawn)	i	?	-17%[9.22 µM]	-20%[10 µM]	8.9µM*	/
O=C(NCc1ccc2c(c1)OCO2)c1ccc(COc2cccc(Cl)c2)o1	i	-1%	28µM*	-16%[10 µM]	-21%	-6%
Cc1ccc(-c2csc(-c3c[nH]c4ccccc34)n2)c(C)c1	i	?	-8%	-23%	20µM*	24%
O=S(=O)(c1ccc(Br)cc1)N1CCN(c2cc(-c3ccccc3)nc3ncnn23)CC1	i	-29%	2%	2%	-2%	-5%
C=CCOC(=O)N[C@H](/C(C(=O)OC)=C(\C)NCc1ccccc1)c1ccc(Br)cc1	/	/	/	-28%	/	/
Cc1nn(Cc2ccc(Cl)cc2Cl)c(C)c1NC(=O)CCl	/	?	3.5µM*	-5%[10 µM]	-74%	?
CN(C)C(=O)CCSC(SCCC(=O)O)c1cccc(/C=C/c2ccc3ccc(Cl)cc3n2)c1 (stereo not drawn)	/	/	37%	-14%	/	/
SMILES	ATXN viability	TGFb inhibitor	HttQ103 aggreg	HTT ATP protect	HepG2 viability	ATXN2 expr inh
C=C1[C@@H](O)[C@H](Cc2ccccc2)N(Cc2ccccc2Br)S1(=O)=O	18µM*	?	/	/	10µM*	20µM*
Cc1cc(C(=O)Nc2cccc(-c3nc(CNC(=O)c4sc(C)nc4C)c(C)o3)c2)c(C)o1	i	/	/	/	/	/
O=C(CN1CCN(Cc2ccccc2F)C1=O)NCc1ccco1	i	0%	0.13µM*	10%	-12%	7%
CCCCOC(=O)NC1CCc2cc(OC)c(OC)c(OC)c2-c2ccc(SC)c(=O)cc21 (stereo not drawn)	0.038µM*	-80%	/	/	0%	1%
CCN(CCNC(=O)C1CCN(Cc2nc(-c3cccc(Cl)c3)oc2C)CC1)c1ccccc1	?	?	10µM*	-91%	-121%	?
Cc1ccc(CS(=O)(=O)c2ncc(Cl)c(C(=O)Nc3nnc(C(C)C)s3)n2)cc1	?	13µM*	/	/	11µM*!	?
CC1CCC(C(C)C)C(OC(=O)COC(=O)c2ccc(N)cc2)C1 (stereo not drawn)	i	?	-2%	3%[10 µM]	-47%	-21%
Cc1ccc(SCC(Cc2ccccc2)N2CCN(C)CCC2=O)cc1 (stereo not drawn)	/	-11%	/	/	-26%	/
CCc1[nH]nc2c1C(C(C)C)C(C#N)=C(N)O2 (stereo not drawn)	i	?	11µM*	20%[10 µM]	-26%	-3%
CN1C(=O)c2ccccc2Sc2ccc(NC(=O)Cc3c(F)cccc3Cl)cc21	?	10µM*	/	/	-57%	0%
CCC1C/C(=C\c2cccnc2)C(=O)/C(=C/c2cccnc2)C1 (stereo not drawn)	/	4µM*	22µM*	-37%[10 µM]	10µM*	14µM*
O=C(C[C@H]1C[C@H](C(=O)N2CCOCC2)[C@@]2(CCC3CCCC3)c3[nH]c4ccc(Cl)cc4c3CCN2C1=O)NCC12CC3CC(CC(C3)C1)C2	i	-6%	/	/	-1%	-4%
CCOCCCn1cc(C(=O)c2cc(Br)ccc2O)cc(C#N)c1=O	?	?	?	-120%	-9%	-28%
COc1ccc(C2c3ccc4ccccc4c3Oc3ncn(CCCO)c(=N)c32)cc1 (stereo not drawn)	/	?	-10%[9.22 µM]	-40%[10 µM]	-117%	25µM*
CCOC(=O)C(=O)CCc1ccccc1	i	/	/	/	/	3%
O=C(CCCc1nc2ccccc2s1)Nc1nccs1	i	-4%	15%	17%[10 µM]	-33%	?
N#CC1=C(N)NC(SCc2ccc(F)cc2)=C(C#N)C12CCCCC2	i	?	13µM*	-48%	-6%	?
COc1ccccc1C(=O)N[C@@H]1c2ccccc2C2(CCN(C(=O)c3ccnn3C)CC2)[C@H]1OC	i	/	/	/	/	/
O=C1CC(c2cccc(Cl)c2)c2cc3c(cc2N1)CCC3 (stereo not drawn)	?	10µM*	-22%	-78%	-53%	?
C=CC(=O)Nc1cccc(Oc2ncnc3[nH]cc(-c4cnc5ccccc5c4)c23)c1	?	-25%	/	/	-15%	15%
COc1cccc(CNC(=O)c2cnn(-c3ncc4c(n3)-c3ccccc3CCC4)c2C)c1OC	i	/	/	/	/	/
CCCC[C@@H]1CCCO[C@@](C(=O)NCCOC)(C(F)(F)F)C1	/	-3%	/	/	4%	/
